DRD3 antagonist = qHTS of D3 Dopamine Receptor Antagonist: qHTS; D(3) dopamine receptor (Homo sapiens), P35462; D3R cells, DiscoveRx beta-arrestin luminescence, antagonist mode; stronger effect = lower value; max response, negative = inhibition, %; 360,000 compounds, 2.5% hits; in the data active means max response below about -50%; further: on the % scale 0 is the no-effect control and ±100 the full control effect
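Cells expressing the human receptor were seeded at 1500 cells/well, incubated overnight at 37 degrees C in 5% CO2, then exposed to library compounds with dopamine controls for 90 minutes at 37 degrees C before luminescent detection.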
D1 antag = Antagonist of Human D 1 Dopamine Receptor: qHTS | D(1A) dopamine receptor (Homo sapiens), P21728 | HEK293 TREx D1 cells, calcium flux, dopamine EC80; stronger effect = lower value | activity change, negative = inhibition, % at 10 µM | 360,000 compounds, 3.2% hits | AID 504652, 2011; in the data active means activity change below about -30%; further: on the % scale 0 is the no-effect control and ±100 the full control effect
Target sequence (P21728 whole entry, looked up): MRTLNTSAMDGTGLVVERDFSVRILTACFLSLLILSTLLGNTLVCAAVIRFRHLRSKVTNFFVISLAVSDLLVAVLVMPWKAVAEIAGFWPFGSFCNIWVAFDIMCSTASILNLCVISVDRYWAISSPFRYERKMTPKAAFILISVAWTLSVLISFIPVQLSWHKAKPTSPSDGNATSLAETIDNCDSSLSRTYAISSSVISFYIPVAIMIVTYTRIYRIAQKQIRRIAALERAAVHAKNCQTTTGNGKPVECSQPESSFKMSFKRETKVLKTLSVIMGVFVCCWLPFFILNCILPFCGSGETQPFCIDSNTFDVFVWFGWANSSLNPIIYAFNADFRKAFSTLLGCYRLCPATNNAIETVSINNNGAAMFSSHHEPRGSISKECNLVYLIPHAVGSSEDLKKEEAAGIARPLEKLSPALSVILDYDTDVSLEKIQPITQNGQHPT
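Using tetracycline-induced force-coupled D1 Hek293 cells and a calcium dye, signals were followed for 180 s after compound, then for 180 s after EC80 dopamine, to detect inhibitors.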
DRD3 agonist = qHTS of D3 Dopamine Receptor Agonist: qHTS; max activation, %; D(3) dopamine receptor (Homo sapiens), P35462; D3R DiscoveRx beta-arrestin cells, luminescence, 90 min; 410,000 compounds, 0.58% hits; in the data active means max activation above about 30%; further: 0% is about no effect
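Agonist-mode cell screen: cells plated at 1500/well and incubated overnight at 37 °C, then exposed to library compounds for 90 min at 37 °C. Detection reagent was added for 30–60 min at room temperature, and luminescence was read.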
D1 PAM = Potentiators of Human D1 Dopamine Receptor: qHTS. HEK293 TREx D1 cells, calcium flux, dopamine EC20 potentiation. D(1A) dopamine receptor (Homo sapiens), P21728. 360,000 compounds, 0.036% hits. potentiation, % at 10 µM; in the data active means potentiation above about 30%; further: 0% is about no effect
D1 ag = Allosteric Agonists of the Human D1 Dopamine Receptor: qHTS | D(1A) dopamine receptor (Homo sapiens), P21728 | HEK293 T-REx D1 cells, calcium flux, agonist mode | activation, % at 2 µM | 360,000 compounds, 1% hits | AID 504660, 2011; in the data active means activation above about 30%; further: 0% is about no effect
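Inducible HEK293 T-REx D1 cells, force-coupled to calcium signalling, were plated at 4000 cells/well with tetracycline and held overnight at 30 C. After no-wash calcium dye loading, compound-evoked calcium rise over 180 s flagged agonists.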
* hit, by the source's call; . = not tested or not shown. Only some compounds are listed: those with a hit (about 6% of all), similar ones and a draw of the others.

SMILES | DRD3 antagonist | D1 antag | DRD3 agonist | D1 PAM | D1 ag
CC(=O)Nc1ccc(S(=O)(=O)NCC2CCC(C(=O)NCCc3ccc(C)cc3)CC2)cc1 (centres undefined) | . | 9.7 | -1.3 | -1.1 | -1.2
COc1cc(CCC(=O)NCc2ccc3c(c2)CCN3C(=O)c2ccc(F)cc2)cc(OC)c1OC | . | -7.6 | -7.6 | -3.5 | -0.7
CCOC(=O)C1CCN(Cc2ccc(OC)c(OCc3ccccc3)c2)CC1 | -64.6* | -4.7 | -18.2 | -0.9 | 12.4
Cc1cc(O)c(CN2CCN(c3ccccc3)CC2)c2oc(=O)cc(C)c12 | . | 6.5 | -5.1 | -0.7 | 0.7
CSc1nnc(-c2ccccc2N=Cc2c(C)[nH]n(-c3ccccc3)c2=O)c(=O)[nH]1 | 0.0 | -33.0* | -12.7 | 0.6 | -1.4
COc1cccc(-c2c(C(=O)N/N=C/c3ccsc3)nnn2-c2nonc2N)c1 | -14.8 | 29.1 | -5.3 | 14.7 | 162.5*
CCc1cccc(NC(=O)CN(C)S(=O)(=O)c2cnc[nH]2)c1 | -52.3* | 18.4 | 4.0 | -2.0 | 1.8
CCOC(=O)N1CCC(NC(=O)CCCC(=O)O)CC1 | -13.9 | -33.0* | -15.5 | -3.5 | 2.5
O=C(OCC(=O)C12CC3CC(CC(C3)C1)C2)c1ccc(O)cc1O | -11.3 | -1.4 | -13.6 | 43.2* | 93.4*
O=C(NCCN1CCOCC1)c1cccc(Cl)c1 | 1.8 | -13.8 | -4.8 | -3.6 | 2.5
O=C(Nc1ccnn1C1CCN(Cc2ccccc2OCCO)CC1)c1cccc(F)c1 | 2.9 | 6.3 | -3.3 | -1.8 | 2.7
O=C(/C=C/c1ccc(Cl)cc1Cl)N1CCN(c2ccccc2[N+](=O)[O-])CC1 | -15.6 | -8.4 | -14.2 | 3.6 | 6.5
COc1cc(-c2nnc(SCC(=O)N(C)C3CCCCC3)o2)cc(OC)c1OC | . | -1.8 | 3.5 | -3.5 | 9.0
COc1cc(NC(=O)CN2C(=O)C(c3ccc(C)cc3)=NC23CCCCC3)cc(OC)c1 | . | 4.0 | 7.9 | 4.0 | 4.3
CCn1c(=O)c2cc(C(=O)N(CCCOC(C)C)Cc3ccco3)sc2c2ccccc21 | . | 7.3 | 4.8 | -1.4 | 7.4
Cc1nc2ccccn2c(=O)c1CCN1CCC(C(=O)c2ccc(F)cc2)CC1 | -112.4* | -34.1* | -94.7 | -6.5 | 1.4
Cc1oc(C)c2c(=O)ccc3c(c12)OC(N)=C(C#N)C3c1ccc(F)cc1 (centres undefined) | 14.7 | 25.2 | 0.2 | -8.2 | 37.1*
c1ccc(CCCN2CCN(c3ccccn3)CC2)cc1 | -62.5* | -10.7 | 11.3 | -7.3 | 0.3
O=C(COC(=O)c1ccc(O)cc1)c1ccc(S(=O)(=O)N2CCCCC2)cc1 | -12.5 | -31.1* | -0.5 | -9.2 | 9.5
CCn1nc(C)cc1-c1nnc(Sc2ncc([N+](=O)[O-])s2)n1C | -117.4* | -0.8 | -24.5 | -0.3 | 0.2
CCCNC(=O)CSc1nc2[nH]ncc2c(=O)[nH]1 | -0.1 | -0.7 | -1.3 | 3.5 | 2.4
Cc1cc(C)n(CCc2nc3c4ccccc4nc(N4CCN(c5ccc(F)cc5)CC4)n3n2)n1 | . | 10.6 | -10.9 | -5.0 | 0.2
COc1ccc2oc(C(=O)OCC(=O)NC3(C#N)CCCC3)c(C)c2c1 | 4.7 | -48.5* | 4.4 | -6.2 | 8.9
O=C(O)[C@H](CC(=O)N1C[C@H]2CCCC[C@H]2C1)Cc1ccccc1 | . | . | -1.0 | . | .
CC1CCCCN1C(=O)c1ccc(COc2ccc([N+](=O)[O-])cc2)o1 (centres undefined) | 11.3 | -35.6* | -3.3 | -6.9 | 15.3
O=C(NCc1cccnc1)C1CCN(S(=O)(=O)c2cccs2)CC1 | -4.9 | 8.7 | 14.3 | -4.8 | 1.3
COC(=O)c1cc2oc(C)cc2n1CC(=O)Nc1ccc(C(C)C)cc1 | . | 1.5 | 5.4 | -3.0 | 0.7
COc1ccc(C[C@@H]2OC3(C=CC(=O)C=C3)O[C@H]2Cc2ccc(OC)cc2)cc1 | -117.7* | . | -13.2 | . | .
